# From the supplement of paper PMC6992640
# How the values were obtained:
# HCI01 = cells of a triple-negative basal-like breast cancer xenograft; experiment: cell viability of combination (% of vehicle); higher = less cytotoxic; conditions: 1 µM; 72 h; partner dose: 10 nM
# Description: (§1)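 PDX cells were treated for 72 h with each drug at 1 µM plus carfilzomib (10 nM; 100 nM for WHIM2). Luciferase viability is expressed as percent of vehicle.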
# UCD52 = cells of a triple-negative basal-like breast cancer xenograft; experiment: as above; conditions: 1 µM; 72 h; partner dose: 10 nM
# Description: as §1
SMILES,cell viability of combination (HCI01),cell viability of combination (UCD52)
Cl.OC(CNCC(O)C1CCc2cc(F)ccc2O1)C1CCc2cc(F)ccc2O1 (stereo unspecified) [Nebivolol] + CC(C)C[C@H](NC(=O)[C@H](CCc1ccccc1)NC(=O)CN1CCOCC1)C(=O)N[C@@H](Cc1ccccc1)C(=O)N[C@@H](CC(C)C)C(=O)[C@@]1(C)CO1 [Carfilzomib],72.5,64.3
Cl.Cl.O=C1c2c(O)ccc(O)c2C(=O)c2c(NCCNCCO)ccc(NCCNCCO)c21 [Mitoxantrone HCl] + CC(C)C[C@H](NC(=O)[C@H](CCc1ccccc1)NC(=O)CN1CCOCC1)C(=O)N[C@@H](Cc1ccccc1)C(=O)N[C@@H](CC(C)C)C(=O)[C@@]1(C)CO1 [Carfilzomib],74.1,30
CC1CC(=O)NN=C1c1ccc(NN=C(C#N)C#N)cc1 (stereo unspecified) [Levosimendan] + CC(C)C[C@H](NC(=O)[C@H](CCc1ccccc1)NC(=O)CN1CCOCC1)C(=O)N[C@@H](Cc1ccccc1)C(=O)N[C@@H](CC(C)C)C(=O)[C@@]1(C)CO1 [Carfilzomib],74.1,61.5
Nc1ccn(C2OC(CO)C(O)C2O)c(=O)n1 (stereo unspecified) [Cytarabine] + CC(C)C[C@H](NC(=O)[C@H](CCc1ccccc1)NC(=O)CN1CCOCC1)C(=O)N[C@@H](Cc1ccccc1)C(=O)N[C@@H](CC(C)C)C(=O)[C@@]1(C)CO1 [Carfilzomib],57.8,68.3
CN1CCN(CCOc2cc(OC3CCOCC3)c3c(Nc4c(Cl)ccc5c4OCO5)ncnc3c2)CC1 [Saracatinib (AZD0530)] + CC(C)C[C@H](NC(=O)[C@H](CCc1ccccc1)NC(=O)CN1CCOCC1)C(=O)N[C@@H](Cc1ccccc1)C(=O)N[C@@H](CC(C)C)C(=O)[C@@]1(C)CO1 [Carfilzomib],66.1,39.3
COC(=O)C1=C(C)NC(C)=C(C(=O)OCCN(C)Cc2ccccc2)C1c1cccc([N+](=O)[O-])c1.Cl (stereo unspecified) [Nicardipine HCl] + CC(C)C[C@H](NC(=O)[C@H](CCc1ccccc1)NC(=O)CN1CCOCC1)C(=O)N[C@@H](Cc1ccccc1)C(=O)N[C@@H](CC(C)C)C(=O)[C@@]1(C)CO1 [Carfilzomib],115,52
CC(NCCCc1cccc(C(F)(F)F)c1)c1cccc2ccccc12.Cl (stereo unspecified) [Cinacalcet HCl] + CC(C)C[C@H](NC(=O)[C@H](CCc1ccccc1)NC(=O)CN1CCOCC1)C(=O)N[C@@H](Cc1ccccc1)C(=O)N[C@@H](CC(C)C)C(=O)[C@@]1(C)CO1 [Carfilzomib],89.6,59.9
CCN1CCN(Cc2ccc(Nc3ncc(F)c(-c4cc(F)c5nc(C)n(C(C)C)c5c4)n3)nc2)CC1.CS(=O)(=O)O + CC(C)C[C@H](NC(=O)[C@H](CCc1ccccc1)NC(=O)CN1CCOCC1)C(=O)N[C@@H](Cc1ccccc1)C(=O)N[C@@H](CC(C)C)C(=O)[C@@]1(C)CO1 [Carfilzomib],62.7,64.9
CCOC(=O)c1c(CSc2ccccc2)n(C)c2cc(Br)c(O)c(CN(C)C)c12.Cl [Arbidol HCl] + CC(C)C[C@H](NC(=O)[C@H](CCc1ccccc1)NC(=O)CN1CCOCC1)C(=O)N[C@@H](Cc1ccccc1)C(=O)N[C@@H](CC(C)C)C(=O)[C@@]1(C)CO1 [Carfilzomib],76.6,58.5
CCCCc1oc2ccccc2c1C(=O)c1cc(I)c(OCCN(CC)CC)c(I)c1.Cl [Amiodarone HCl] + CC(C)C[C@H](NC(=O)[C@H](CCc1ccccc1)NC(=O)CN1CCOCC1)C(=O)N[C@@H](Cc1ccccc1)C(=O)N[C@@H](CC(C)C)C(=O)[C@@]1(C)CO1 [Carfilzomib],90.8,63.7
CCc1cnn2c(NCc3ccc[n+]([O-])c3)cc(N3CCCCC3CCO)nc12 (stereo unspecified) + CC(C)C[C@H](NC(=O)[C@H](CCc1ccccc1)NC(=O)CN1CCOCC1)C(=O)N[C@@H](Cc1ccccc1)C(=O)N[C@@H](CC(C)C)C(=O)[C@@]1(C)CO1 [Carfilzomib],33.6,23.7
CC(CCC(=O)O)C1CCC2C3CCC4CC(O)CCC4(C)C3CCC12C (stereo unspecified) [Lithocholic Acid] + CC(C)C[C@H](NC(=O)[C@H](CCc1ccccc1)NC(=O)CN1CCOCC1)C(=O)N[C@@H](Cc1ccccc1)C(=O)N[C@@H](CC(C)C)C(=O)[C@@]1(C)CO1 [Carfilzomib],67.4,60.5
Cl.OC(c1cc(C(F)(F)F)nc2c(C(F)(F)F)cccc12)C1CCCCN1 (stereo unspecified) [Mefloquine hydrochloride] + CC(C)C[C@H](NC(=O)[C@H](CCc1ccccc1)NC(=O)CN1CCOCC1)C(=O)N[C@@H](Cc1ccccc1)C(=O)N[C@@H](CC(C)C)C(=O)[C@@]1(C)CO1 [Carfilzomib],82.9,51.6
